The assay has as its target Genome polyprotein (Dengue virus type 2 (strain 16681-PDK53)) (UniProt P29991). The experiment in a line: flavivirus cap methylation enzyme inhibition – biochemical, confirmation dose response, primary screen (AID 588689). Particulars: Dengue-2 NS5 methyltransferase capping enzyme assay, at 25 µM, stronger effect = higher value.
Where [1] appears, read: measured here: pilot screen replicate inhibition.

The structures appear in SMILES notation. Hit rate of the full screen: of about 340,000 compounds, about 1,000 (0.29%) were called active. No stated cut-off is given here; in the data, inconclusive means inhibition above about 29% without an active follow-up result; inactive means below that. A selection follows. Potency and affinity values are given separately.

Broadly, the inhibition is the change of the read-out against control, counted positive when it falls. As to `O=C1NN(c2ccccc2)C(=O)/C1=C\c1ccccc1`, the inhibition was 8.92% (inactive). In the case of `O=C1NN(c2ccccc2)C(=O)C1=Cc1ccccc1`, the inhibition was 25.9% (inactive). Regarding `COc1cc(/C=C2/C(=O)NN(c3ccc(F)cc3)C2=O)cc(Cl)c1O`, the inhibition was -28% (inactive). For the molecule `C#CCOc1ccc(/C=C2/C(=O)NN(c3ccc(F)cc3)C2=O)cc1OC`, the inhibition was 14.3% (inactive). Consider `COc1ccc2oc(C(=O)OCC(=O)N(C)C3CCS(=O)(=O)C3)c(C)c2c1` (stereo not given), for which the inhibition was -8.65% (inactive). With `O=C(CNC(=O)c1ccc(F)cc1)N/N=C/c1cn[nH]c1-c1ccccc1`, the inhibition is -12.6% (inactive). Consider `CN(CC(=O)Nc1ccc(F)cc1)C(=O)CSc1nncs1`, for which the inhibition is -2.59% (inactive). `CCCCC(=O)Nc1nnc(-c2ccco2)o1`: the inhibition is 1.48% (inactive). Regarding `CCNS(=O)(=O)c1ccc(NC(=O)Nc2ccc3c(c2)OCO3)cc1`, the inhibition is -8.45% (inactive). Consider `Cc1c(F)cccc1NS(=O)(=O)c1ccc2c(c1)c(C)cc(=O)n2C`, for which the inhibition is -4.58% (inactive). Turning to `O=C1C(Cl)=C(NCCN2CCOCC2)C(=O)c2ccccc21`, the inhibition was 4.52% (inactive). Still for that read-out and setting: for `O=C1C(Cl)=C(NCCCN2CCOCC2)C(=O)c2ccccc21` the value was 17% (inactive). As to `O=C1C(Cl)=C(N2CCN(c3ccccc3[N+](=O)[O-])CC2)C(=O)c2ccccc21`, the inhibition was 3.21% (inactive). On to `CN1CCN(C2=C(NS(=O)(=O)c3ccccc3)C(=O)c3ccccc3C2=O)CC1`, for which the inhibition is 7.03% (inactive).

For `NC(=O)C1CCN(C2=C(NS(=O)(=O)c3ccccc3)C(=O)c3ccccc3C2=O)CC1`, the inhibition was 0.77% (inactive). As to `NC(=O)C1CCN(C2=C(NS(=O)(=O)c3ccc(Cl)cc3)C(=O)c3ccccc3C2=O)CC1`, the inhibition is 7.95% (inactive). As for `Cc1ccc(C=NNc2ccc([N+](=O)[O-])cn2)cc1`, the inhibition is -5.44% (inactive).

For the molecule `O=S(=O)(c1cc(Cl)ccc1Cl)N1CC2CCCN2c2ccc(C(F)(F)F)cc21` (stereo not given), the inhibition was -10.5% (inactive). As to `Cc1ccc2cc(CCNC(=O)c3cccc([N+](=O)[O-])c3)c(=O)[nH]c2c1C`, the inhibition is 2.58% (inactive). With `CCCn1c(=O)c2ccccc2n2c(SCC(=O)c3ccc(CC)cc3)nnc12`, the inhibition was -1.12% (inactive). Same read-out and setting: for `Cc1cc(CN2CCCC(CNC(=O)c3ccc(F)cc3)C2)cc(C)c1O` (stereo not given) the value was -7.66% (inactive); for `CCCOc1ccc(C2C(C(=O)c3cc4ccccc4o3)=C(O)C(=O)N2c2cc(C)on2)cc1OC` (stereo not given), -3.55% (inactive); for `C=CCOc1cccc(C2C(C(=O)c3ccc(C)o3)=C(O)C(=O)N2CCN(C)C)c1` (stereo not given), -3.18% (inactive). Turning to `CCCOc1ccc(C2C(C(=O)c3cc4ccccc4o3)=C(O)C(=O)N2c2cc(C)on2)cc1` (stereo not given), the inhibition is 27.6% (inactive). As to `COc1cccc(C2C(C(=O)c3cc4ccccc4o3)=C(O)C(=O)N2c2cc(C)on2)c1` (stereo not given), the inhibition was 11.6% (inactive). For the molecule `CCCOc1ccc(/C(O)=C2\C(=O)C(=O)N(c3ccccn3)C2c2ccccc2F)cc1C` (stereo not given), the inhibition is 22.2% (inactive). Take `COc1ccc(C2C(C(C)=O)=C(O)C(=O)N2c2ccccn2)cc1` (stereo not given): the inhibition was 0.65% (inactive).

Regarding `Cc1cc(N2C(=O)C(O)=C(C(=O)c3cc4ccccc4o3)C2c2cccc(Br)c2)no1` (stereo not given), the inhibition was 5.32% (inactive). The same measure, in the same setting: for `C=CCOc1cccc(C2C(C(=O)c3ccc(C)o3)=C(O)C(=O)N2Cc2ccncc2)c1` (stereo not given) the value was -1.6% (inactive). On to `COc1cc(C2CC(=O)Oc3cc(O)ccc32)cc(OC)c1OC` (stereo not given), for which the inhibition was 1.65% (inactive). Moreover, the inhibition under setting [1] is 3.63%. On to `C=CCN1CCN(C(c2cc(OC)ccc2OC)c2nnnn2CC2CCCO2)CC1` (stereo not given), for which the inhibition was 1.37% (inactive). With `COc1ccc(-c2ccc(=O)n(Cc3ccccc3)n2)cc1`, the inhibition is -0.78% (inactive). For the molecule `C=CCn1c(CC(C)(C)C)nc2ccccc21`, the inhibition is -5.1% (inactive). With `Cc1ccc(S(=O)(=O)N2CCCN(C(=O)c3ccc(-n4nccc4C)cc3)CC2)cc1`, the inhibition is -5.13% (inactive). In the case of `CCOC(=O)C1CCCN(C(=O)/C(=C/c2ccco2)NC(=O)c2ccccc2)C1` (stereo not given), the inhibition was -14.3% (inactive). Still for that read-out and setting: for `CC[n+]1c(/C=C(\C)OC)sc2ccccc21` the value was 2.92% (inactive); for `O=C(COC(=O)/C=C/c1ccccc1Cl)NC(=O)NC1CCCC1`, -7.24% (inactive).

In the case of `COCCNC(=O)CN1C(=O)CSc2ccc(S(=O)(=O)N3CCOCC3)cc21`, the inhibition was 0.89% (inactive). Take `COc1ccc(C(=O)N2CCN(c3ccc(NC(=O)c4ccco4)cc3)CC2)cc1`: the inhibition is 0% (inactive). As for `CC1(C)CC(=O)c2c(O)cc(O)cc2O1`, the inhibition was -4.17% (inactive). On the same count and under the same terms, for `COc1cc(O)c2c(c1)OC(C)(C)CC2=O` the value was -2.94% (inactive); for `N#CCCN(C(=O)COC(=O)CNS(=O)(=O)c1ccc2ccccc2c1)c1ccccc1`, 1.1% (inactive). Take `N#CCc1ccc(NC(=O)Cn2c(=O)oc3ccccc32)cc1`: the inhibition was -3.26% (inactive). Further, the inhibition under setting [1] is -4.87%. For `COc1ccc(S(=O)(=O)N2CCCC2)c(Cl)c1Cl`, the inhibition was -8.19% (inactive).

Take `COc1ccc(OC)c(-c2cc(C(=O)Nc3sc4c(c3C#N)CCC(C)C4)c3ccccc3n2)c1` (stereo not given): the inhibition was -5.61% (inactive). Turning to `CC1CCc2c(sc(NC(=O)c3ccccc3C(=O)O)c2C#N)C1` (stereo not given), the inhibition was -0.74% (inactive). `COc1ccc(-c2cc(C(=O)Nc3sc4c(c3C#N)CCCC4)c3ccccc3n2)cc1OC`: the inhibition was -4.06% (inactive). In the case of `CCC(C)(C)C1CCc2c(sc(NC(=O)c3ccoc3C)c2C(N)=O)C1` (stereo not given), the inhibition was -3.22% (inactive). As to `N#Cc1c(NC(=O)C2CC=CCC2C(=O)O)sc2c1CCCCCC2` (stereo not given), the inhibition is 5.78% (inactive). With `CCC1CCc2c(sc(NC(=O)C3CC=CCC3C(=O)O)c2C#N)C1` (stereo not given), the inhibition is 27.5% (inactive). Take `CCOc1ccc(-c2cccc(NC(=O)COc3ccc(Cl)cc3)c2)nn1`: the inhibition is -5.43% (inactive). With `COc1ccc(/C=C/C(=O)c2cc(Br)ccc2O)cc1OC`, the inhibition is 0.78% (inactive). Take `Cc1cccc(-n2nnnc2SCC(=O)Nc2cccc(S(N)(=O)=O)c2)c1`: the inhibition was 0% (inactive). `Cc1ccc(NC(=S)NCC2CCCO2)cc1` (stereo not given): the inhibition was -18% (inactive).

In the case of `C[C@H](CO)N1C[C@H](C)[C@@H](CN(C)Cc2ccc(C(=O)O)cc2)Oc2c(NS(=O)(=O)c3cccs3)cccc2C1=O`, the inhibition is 2.31% (inactive). Under setting [1], the inhibition was -3.33%. As to `CC1(C)CC(=O)C(C#N)=C(NCCCO)C1`, the inhibition was -3.49% (inactive). Consider `CC(C)=NNC1=NC(C)(C)Cc2ccccc21`, for which the inhibition was 3.83% (inactive).

The record behind these values is PubChem BioAssay AID588689 (Southern Research Specialized Biocontainment Screening …, 2011).
